Data on five sequences can be found in PMC11006913.

What all share (assay): PBM; 200 nM protein, PBS
Common to all, as to conditions: dsDNA, one strand shown

The target in assay [1] is CRX (Homo sapiens, UniProt O43186 26-111).
In assay [2] the target is T1, SIX6 (Homo sapiens, UniProt O95475 114-200, L167I).
T1 sequence: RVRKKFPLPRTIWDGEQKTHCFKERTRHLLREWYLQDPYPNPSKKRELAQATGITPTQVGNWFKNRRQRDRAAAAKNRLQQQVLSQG

Assay [3] deals with T2, SIX6 (Homo sapiens, UniProt O95475 114-200, L143V).
T2 sequence: T1 sequence with L30V, I54L

The target of assay [4] is ALX4 (Homo sapiens, UniProt Q9H161 200-286).
The target in assay [5] is T3, SIX6 (Homo sapiens, UniProt O95475 114-200, H141N).
T3 sequence: T1 sequence with H28N, I54L

Assay [6] has as its target T4, SIX6 (Homo sapiens, UniProt O95475 114-200, T165P).
T4 sequence: T1 sequence with T52P, I54L

In assay [7] the target is T5, SIX6 (Homo sapiens, UniProt O95475 114-200, L167M).
T5 sequence: T1 sequence with I54M

Assay [8] concerns the target T6, SIX6 (Homo sapiens, UniProt O95475 114-200, L143M).
T6 sequence: T1 sequence with L30M, I54L

Assay [9] deals with T7, SIX6 (Homo sapiens, UniProt O95475 114-200, L143I).
T7 sequence: T1 sequence with L30I, I54L

The target of assay [10] is ALX4 (Homo sapiens, UniProt Q9H161 200-286, Q225E).
The target in assay [11] is T8, SIX6 (Homo sapiens, UniProt O95475 114-200, T165G).
T8 sequence: T1 sequence with T52G, I54L

Assay [12] addresses T9, SIX6 (Homo sapiens, UniProt O95475 114-200, T139Q).
T9 sequence: T1 sequence with T26Q, I54L

Assay [13] has as its target CRX (Homo sapiens, UniProt O43186 26-111, E42D).
Assay [14] addresses T10, SIX6 (Homo sapiens, UniProt O95475 114-200, T165A).
T10 sequence: T1 sequence with T52A, I54L

Assay [15] concerns the target T11, SIX6 (Homo sapiens, UniProt O95475 114-200, L167V).
T11 sequence: T1 sequence with I54V

The target of assay [16] is T12, SIX6 (Homo sapiens, UniProt O95475 114-200).
T12 sequence: T1 sequence with I54L

The target in assay [17] is T13, SIX6 (Homo sapiens, UniProt O95475 114-200, T165I).
T13 sequence: T1 sequence with T52I, I54L

In assay [18] the target is CRX (Homo sapiens, UniProt O43186 26-111, R41L).
The target in assay [19] is T14, VENTX (Homo sapiens, UniProt O95231 78-163, R121Q).
T14 sequence: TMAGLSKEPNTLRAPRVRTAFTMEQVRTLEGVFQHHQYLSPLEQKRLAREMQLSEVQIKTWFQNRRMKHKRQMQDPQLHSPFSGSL

The target in assay [20] is T15, VENTX (Homo sapiens, UniProt O95231 78-163).
T15 sequence: T14 sequence with Q44R

Assay [21] has as its target T16, VENTX (Homo sapiens, UniProt O95231 78-163, Y115F).
T16 sequence: T14 sequence with Y38F, Q44R

For assay [22], the target named is HOXB9 (Homo sapiens, UniProt P17482 171-250).
The target in assay [23] is PITX2 (Homo sapiens, UniProt Q99697 72-157).
The target of assay [24] is HOXB9 (Homo sapiens, UniProt P17482 171-250, R186Q).
Assay [25] has as its target HOXC9 (Homo sapiens, UniProt P31274 178-260, K195R).
Assay [26] addresses HOXC9 (Homo sapiens, UniProt P31274 178-260).
Assay [27] addresses HOXC9 (Homo sapiens, UniProt P31274 178-260, R193K).
The target of assay [28] is HOXC9 (Homo sapiens, UniProt P31274 178-260, R222W).

Substitutions are numbered along the chain they refer to.

CRX (Homo sapiens, UniProt O43186 26-111, R41L), sequence (O43186 26-111 R41L): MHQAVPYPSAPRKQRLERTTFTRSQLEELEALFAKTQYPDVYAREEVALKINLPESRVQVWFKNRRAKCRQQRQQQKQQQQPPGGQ
CRX (Homo sapiens, UniProt O43186 26-111), sequence (O43186 26-111): as the sequence (O43186 26-111 R41L) above, with L16R counted along it
CRX (Homo sapiens, UniProt O43186 26-111, E42D), sequence (O43186 26-111 E42D): as the sequence (O43186 26-111 R41L) above, with L16R, E17D counted along it
ALX4 (Homo sapiens, UniProt Q9H161 200-286, Q225E), sequence (Q9H161 200-286 Q225E): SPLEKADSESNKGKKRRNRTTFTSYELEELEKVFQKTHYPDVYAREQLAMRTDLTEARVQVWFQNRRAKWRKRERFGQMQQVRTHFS
HOXC9 (Homo sapiens, UniProt P31274 178-260, R193K), sequence (P31274 178-260 R193K): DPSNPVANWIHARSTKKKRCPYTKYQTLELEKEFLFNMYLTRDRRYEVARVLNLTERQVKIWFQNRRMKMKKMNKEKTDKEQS
HOXB9 (Homo sapiens, UniProt P17482 171-250, R186Q), sequence (P17482 171-250 R186Q): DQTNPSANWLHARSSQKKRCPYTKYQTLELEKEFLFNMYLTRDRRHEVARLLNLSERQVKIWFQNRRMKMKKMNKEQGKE
HOXC9 (Homo sapiens, UniProt P31274 178-260), sequence (P31274 178-260): as the sequence (P31274 178-260 R193K) above, with K16R counted along it
HOXC9 (Homo sapiens, UniProt P31274 178-260, R222W), sequence (P31274 178-260 R222W): as the sequence (P31274 178-260 R193K) above, with K16R, R45W counted along it
HOXC9 (Homo sapiens, UniProt P31274 178-260, K195R), sequence (P31274 178-260 K195R): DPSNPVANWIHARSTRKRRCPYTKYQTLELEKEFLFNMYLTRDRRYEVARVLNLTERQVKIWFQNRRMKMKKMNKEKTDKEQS
ALX4 (Homo sapiens, UniProt Q9H161 200-286), sequence (Q9H161 200-286): as the sequence (Q9H161 200-286 Q225E) above, with E26Q counted along it
HOXB9 (Homo sapiens, UniProt P17482 171-250), sequence (P17482 171-250): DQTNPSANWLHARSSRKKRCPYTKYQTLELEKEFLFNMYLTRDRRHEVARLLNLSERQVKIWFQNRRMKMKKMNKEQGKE

Consider CGCACCGC, for which the binding signal in assay [1] is 8.16 upbm affinity estimate (log intensity, higher = more binding, comparable within an allelic series); in assay [2], 8.91 upbm affinity estimate (log intensity, higher = more binding, comparable within an allelic series); in [3] it was 8.89 upbm affinity estimate (log intensity, higher = more binding, comparable within an allelic series); in assay [4] it was 8.06 upbm affinity estimate (log intensity, higher = more binding, comparable within an allelic series); in [5], 8.95 upbm affinity estimate (log intensity, higher = more binding, comparable within an allelic series); in assay [6], 8.88 upbm affinity estimate (log intensity, higher = more binding, comparable within an allelic series). Also, the binding signal was 8.89 upbm affinity estimate (log intensity, higher = more binding, comparable within an allelic series) in [7]; 8.96 upbm affinity estimate (log intensity, higher = more binding, comparable within an allelic series) in assay [8]; 9 upbm affinity estimate (log intensity, higher = more binding, comparable within an allelic series) in assay [9]; 8.31 upbm affinity estimate (log intensity, higher = more binding, comparable within an allelic series) in assay [10]; 9.05 upbm affinity estimate (log intensity, higher = more binding, comparable within an allelic series) in assay [11]; 9.17 upbm affinity estimate (log intensity, higher = more binding, comparable within an allelic series) in assay [12]. The binding signal is 8.2 upbm affinity estimate (log intensity, higher = more binding, comparable within an allelic series) in assay [13]; 8.98 upbm affinity estimate (log intensity, higher = more binding, comparable within an allelic series) in [14]; 8.96 upbm affinity estimate (log intensity, higher = more binding, comparable within an allelic series) in [15]; 8.97 upbm affinity estimate (log intensity, higher = more binding, comparable within an allelic series) in [16]; 8.85 upbm affinity estimate (log intensity, higher = more binding, comparable within an allelic series) in [17]; 8.26 upbm affinity estimate (log intensity, higher = more binding, comparable within an allelic series) in [18].

Take GGATTACA: the binding signal in assay [1] was 13.1 upbm affinity estimate (log intensity, higher = more binding, comparable within an allelic series); in assay [19], 9.08 upbm affinity estimate (log intensity, higher = more binding, comparable within an allelic series); in assay [20], 9.3 upbm affinity estimate (log intensity, higher = more binding, comparable within an allelic series); in assay [21], 9.18 upbm affinity estimate (log intensity, higher = more binding, comparable within an allelic series); in [22], 9.44 upbm affinity estimate (log intensity, higher = more binding, comparable within an allelic series); in assay [13], 13 upbm affinity estimate (log intensity, higher = more binding, comparable within an allelic series). The binding signal in [23] is 12.8 upbm affinity estimate (log intensity, higher = more binding, comparable within an allelic series); in assay [24] it was 9.52 upbm affinity estimate (log intensity, higher = more binding, comparable within an allelic series); in [18], 13 upbm affinity estimate (log intensity, higher = more binding, comparable within an allelic series).

In the case of CCCGACCC, the binding signal in assay [1] was 7.98 upbm affinity estimate (log intensity, higher = more binding, comparable within an allelic series); in [19] it was 7.97 upbm affinity estimate (log intensity, higher = more binding, comparable within an allelic series); in assay [20], 8.07 upbm affinity estimate (log intensity, higher = more binding, comparable within an allelic series); in assay [21], 8.09 upbm affinity estimate (log intensity, higher = more binding, comparable within an allelic series); in assay [13], 8.12 upbm affinity estimate (log intensity, higher = more binding, comparable within an allelic series); in assay [18] it was 8.25 upbm affinity estimate (log intensity, higher = more binding, comparable within an allelic series).

ACCAGCCC: the binding signal in [1] was 8.23 upbm affinity estimate (log intensity, higher = more binding, comparable within an allelic series); in assay [25] it was 9.73 upbm affinity estimate (log intensity, higher = more binding, comparable within an allelic series); in [13], 8.32 upbm affinity estimate (log intensity, higher = more binding, comparable within an allelic series); in assay [26] it was 9.8 upbm affinity estimate (log intensity, higher = more binding, comparable within an allelic series); in assay [27], 9.71 upbm affinity estimate (log intensity, higher = more binding, comparable within an allelic series); in assay [28], 9.62 upbm affinity estimate (log intensity, higher = more binding, comparable within an allelic series). For the same sequence, the binding signal in [18] was 8.17 upbm affinity estimate (log intensity, higher = more binding, comparable within an allelic series).

For CCCCTGGA, the binding signal was 8.32 upbm affinity estimate (log intensity, higher = more binding, comparable within an allelic series) in assay [1]; 7.92 upbm affinity estimate (log intensity, higher = more binding, comparable within an allelic series) in [19]; 7.83 upbm affinity estimate (log intensity, higher = more binding, comparable within an allelic series) in [20]; 8.01 upbm affinity estimate (log intensity, higher = more binding, comparable within an allelic series) in [21]; 8.46 upbm affinity estimate (log intensity, higher = more binding, comparable within an allelic series) in [13]; 8.4 upbm affinity estimate (log intensity, higher = more binding, comparable within an allelic series) in [18].
